The list is not random: actives were taken first. Their share in the collection is about 10%.
Six1-Eya2 inh – qHTS Assay for Inhibitors of the Six1/Eya2 Interaction; Homeobox protein SIX1 (Homo sapiens) + Protein phosphatase EYA2 (Homo sapiens), …; AlphaScreen GST-Six1/His-Eya2 binding, biochemical; hits give low values; activity change, % (test concentration not listed); hit rate 0.56% among 360,000; AID 651725, 2012; in the data active = activity change below about -65%; inconclusive = mostly about -30% to -63%; also: % is scaled to controls: 0 for no effect and ±100 for the full control effect
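GST-Six1 + His-Eya2 (5X stock: 250/500 nM); Tris pH 8.0, 300 mM NaCl, 0.05% BSA, 0.02% Tween 20; GSH donor/Ni acceptor beads; 1 h 37 °C dark; AlphaScreen readout.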
HP1b chromo inh – HTS for Inhibitors of HP1-beta Chromodomain Interactions with Methylated Histone Tails; Potency, µM (doses to about 114 µM), for inactives: at the highest dose activity change, negative = inhibition, hits mostly inhibitors; Chromobox protein homolog 1 (Homo sapiens), P83916; AlphaScreen HP1-beta / biotin-H3K9me3 peptide binding; AID 540317, 2011; hit rate 0.56% among 390,000; also: potency is read from the fitted curve at half-maximal effect; nearly all actives have a fitted effect of over 70% in size
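Compound inhibition of the preformed complex between 50 nM HP1-beta and 50 nM biotinylated H3K9me3 peptide was read by AlphaScreen. Buffer was PBS pH 7.4 with 0.01% Tween-20. Incubations ran 30 min at room temperature, with 10 ug/mL donor/acceptor beads.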
JMJD2A Tudor inh – qHTS Assay for Inhibitors of JMJD2A-Tudor Domain | Lysine-specific demethylase 4A (Homo sapiens), O75164 | AlphaScreen JMJD2A-Tudor / H3K4me3 peptide binding | Potency, µM (titrated, usually from 114 µM), for the others: at the highest dose activity change, negative = inhibition, most hits filed as inhibitors | hit rate 4.4% among 390,000; also: potency is read from the fitted curve at half-maximal effect; % is scaled to controls: 0 for no effect and ±100 for the full control effect; nearly all actives have a fitted effect of over 50% in size
Target sequence (O75164 whole entry, looked up, the tested form may be a part): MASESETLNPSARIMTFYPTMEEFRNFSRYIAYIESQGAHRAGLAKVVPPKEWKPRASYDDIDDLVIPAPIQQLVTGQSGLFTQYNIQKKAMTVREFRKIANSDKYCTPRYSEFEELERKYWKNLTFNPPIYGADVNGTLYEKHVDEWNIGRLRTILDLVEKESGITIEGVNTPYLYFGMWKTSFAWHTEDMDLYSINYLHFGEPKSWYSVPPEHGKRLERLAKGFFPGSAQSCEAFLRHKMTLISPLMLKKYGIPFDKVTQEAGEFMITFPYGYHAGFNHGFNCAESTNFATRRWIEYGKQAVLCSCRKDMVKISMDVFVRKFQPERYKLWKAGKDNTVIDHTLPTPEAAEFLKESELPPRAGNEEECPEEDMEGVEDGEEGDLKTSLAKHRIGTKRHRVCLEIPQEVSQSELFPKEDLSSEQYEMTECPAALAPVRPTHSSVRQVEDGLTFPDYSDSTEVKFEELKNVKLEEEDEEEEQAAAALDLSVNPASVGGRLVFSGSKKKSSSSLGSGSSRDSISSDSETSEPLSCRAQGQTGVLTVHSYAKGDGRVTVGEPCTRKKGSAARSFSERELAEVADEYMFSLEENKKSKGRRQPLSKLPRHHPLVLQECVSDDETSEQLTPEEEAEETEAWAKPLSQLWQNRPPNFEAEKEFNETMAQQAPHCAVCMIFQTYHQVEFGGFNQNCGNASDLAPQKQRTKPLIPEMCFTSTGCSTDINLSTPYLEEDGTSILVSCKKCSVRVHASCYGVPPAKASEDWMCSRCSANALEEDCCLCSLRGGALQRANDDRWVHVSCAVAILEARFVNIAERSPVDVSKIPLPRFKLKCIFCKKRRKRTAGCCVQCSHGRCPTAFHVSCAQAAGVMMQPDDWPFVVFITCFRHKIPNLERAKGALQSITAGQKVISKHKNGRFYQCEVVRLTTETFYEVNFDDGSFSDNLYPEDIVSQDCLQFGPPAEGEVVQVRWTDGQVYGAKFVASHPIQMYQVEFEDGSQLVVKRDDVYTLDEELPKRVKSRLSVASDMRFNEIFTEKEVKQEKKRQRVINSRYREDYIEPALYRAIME
CtBP-E1A blk – qHTS Assay for Inhibitors of the CtBP/E1A Interaction. hit rate 0.49% among 340,000. AlphaScreen GST-E1A/His-CtBP binding, 1536-well; hits give low values. activity change, % (test concentration not listed); in the data active = activity change below about -65%; inconclusive = mostly about -30% to -63%; also: % is scaled to controls: 0 for no effect and ±100 for the full control effect
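AlphaScreen with 125 nM GST-E1A and 125 nM His-CtBP (5X stocks) in Tris pH 8.0, 300 mM NaCl, BSA, Tween 20, TCEP. Compounds preincubated 2 h at 37 deg C, then glutathione donor/nickel acceptor beads added for 1 h at 37 deg C in dark.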
G9a block – qHTS Assay for Inhibitors of Histone Lysine Methyltransferase G9a. Potency, µM (doses to about 102 µM), for inactives: at the highest dose activity, negative = inhibition, hits mostly inhibitors. G9a H3K9 monomethylation, AlphaScreen, 2 h. Histone-lysine N-methyltransferase EHMT2 (Homo sapiens), Q96KQ7. AID 504332, 2011. hit rate 8.8% among 350,000; also: potency is read from the fitted curve at half-maximal effect; % is scaled to controls: 0 for no effect and ±100 for the full control effect; nearly all actives have a fitted effect of over 75% in size
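Chemiluminescent proximity detection of H3K9 monomethylation, read after 10 min bead incubation in the dark. Reaction: 20 nM G9a, 500 nM biotin-H3K9 peptide, 20 uM SAM cofactor, 2 h, room temperature, following 15 min enzyme-compound preincubation.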
BAZ2B block – qHTS Assay for Inhibitors of BAZ2B; Bromodomain adjacent to zinc finger domain protein 2B (Homo sapiens), Q9UIF8; AlphaScreen BAZ2B-H3K14Ac peptide displacement; Potency, µM (highest dose often 114 µM), without a hit: at the highest dose activity change, negative = inhibition, actives largely listed as inhibitors; hit rate 4.4% among 360,000; AID 504333, 2011; also: potency is read from the fitted curve at half-maximal effect; % is scaled to controls: 0 for no effect and ±100 for the full control effect; nearly all actives have a fitted effect of over 60% in size
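AlphaScreen displacement of biotin-H3(5-23)K14Ac peptide (50 nM final) from BAZ2B (50 nM final) in PBS pH 7.4, 0.01% Tween-20; complex preformed 30 min RT, then compounds (top 110 uM) 30 min RT, beads 20 min dark.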
Active calls of the source: *; ? = inconclusive; . = no result shown; [ ] = remark or other dose. Unless noted, calls follow the shape of the dose curve; as a rule, active = well fitted inhibition curve with a large enough effect; inconclusive = small, poorly fitted or top-dose-only effect; inactive = no such curve, though single readings can be large or run the other way.

SMILES	Six1-Eya2 inh	HP1b chromo inh	JMJD2A Tudor inh	CtBP-E1A blk	G9a block	BAZ2B block
CC(C)CCC(O)(CCC(C)C)C(=O)NNc1ccccc1	9.0	32.5%	2.5%[57.1 µM]	6.9	50.1µM*	-5.0%
O=C(Nc1ccc(S(=O)(=O)Nc2cnc3ccccc3n2)cc1)c1ccc(Cl)cc1Cl	-14.2	-11.5%	-5.7%	-5.0	.	.
Cc1ccc(S(=O)(=O)N(C)c2ccc(C(=O)Nc3ccccc3C(=O)N3CCOCC3)cc2)cc1	8.2	5.1%	-0.7%	-12.2	.	-25.4%
O=C1NC(=Nc2ccc(O)cc2)S/C1=C/c1ccco1	-0.1	-15.1%	-28.2%	-3.3	?	-12.8%
COC(=O)CSc1nnc([C@H](Cc2ccccc2)NC(=O)OC(C)(C)C)o1	-0.5	26.3%	13.3%	2.0	17.5%	1.8%
O=C(c1ccc(Br)cc1)N1CCN(Cc2ccccc2)CC1	-19.5	29.2%	-12.9%	-1.4	-5.1%[0.501 µM]	4.5%
COC(=O)CCc1nc2ccccc2[nH]c1=O	-1.1	31.8%	-0.7%	2.7	6.7%[12.7 µM]	8.7%
O=C1/C(=C/c2cccs2)SC(=S)N1c1ccccc1	-0.9	23.9%	1.4%	-6.7	20.6%[59 µM]	-3.6%
CCN(Cc1ccccc1)C(=O)CSc1nncn1C	7.6	28.0%	-22.6%	0.5	56.2µM*	?
CCOc1ccc(NCc2cccn2-c2nnc(N3CCC(C(=O)NCCOC)CC3)s2)cc1	.	4.9%	-36.0%	.	?	?
Cc1ccc2oc3c(c(=O)c2c1)C(c1ccc(F)cc1)N(CCCN1CCOCC1)C3=O (stereo unspecified)	.	.	.	.	44.7µM*	-2.7%
CC/C(=C/c1sc2ccccc2[n+]1CC)SC	-4.2	31.4%	25.1µM*	15.5	-19.1%[59 µM]	?
O=c1c2ccccc2n2c(-c3ccccc3F)nnc2n1CCc1ccccc1	.	-5.2%	-12.3%	.	-42.2%[59 µM]	-33.1%
[O-]/C(=C(\C(=S)Nc1ccccc1F)[n+]1ccccc1)c1ccc(OC(F)F)cc1	-1.5	11.2%	-19.1%[11.4 µM]	-2.1	50.1µM*	-24.6%
CCCN(CCC)c1nc2ccccc2nc1C(C#N)C(=O)OCCOC (stereo unspecified)	0.1	8.5%	-9.6%	6.2	-23.7%[59 µM]	-31.0%
CCc1nc2c(OCCn3cccc3)cccn2c1N(C)C(=O)CC(C)C	-4.0	.	.	-3.4	.	.
COc1ccc(C2(N3CCN(c4cc(C)ccc4C)CC3)C(=O)c3ccccc3C2=O)cc1	.	-15.3%	?	.	?	?
COc1ccc(NC(=O)c2cc(-c3cc(F)ccc3OC)n[nH]2)c(OC)c1	-3.3	.	.	-14.6	.	.
Cc1cc(N2C(=O)c3ccc(C(=O)Nc4ccc(O)cc4C(=O)O)cc3C2=O)no1	-2.3	17.0%	-35.2%	0.8	50.1µM*	79.4µM*
CCOC(=O)Cc1c(C)nc2c(C#N)c[nH]n2c1=O	?	31.1%	-24.1%	?	79.4µM*	-6.2%
CCC1(c2ccc(F)cc2)NC(=O)N(CC(=O)c2cc(C)n(C3CC3)c2C)C1=O (stereo unspecified)	-5.6	-24.8%	-35.2%	-0.8	50.1µM*	-38.9%
COc1ccc(CCNC2=CC(=O)CCC2)cc1OC	-0.1	.	.	1.0	.	.
O=C1CCc2c(ccc3ccccc23)O1	.	.	.	.	31.5%[59 µM]	.
CCOc1ccc(CNC(=O)c2ccccc2NC(=O)C2=CSCCO2)cc1	-2.9	-1.5%	31.6µM*	1.3	-11.3%	-16.7%
COc1ccc(C(N)c2csc(Nc3ccc(C(=O)NCCCO)cn3)n2)cc1 (stereo unspecified)	-75.6*	.	.	-78.5*	.	.
SMILES	Six1-Eya2 inh	HP1b chromo inh	JMJD2A Tudor inh	CtBP-E1A blk	G9a block	BAZ2B block
CCCCn1c(C)cc2c(c1=O)C1O[C@](c3ccsc3)(Cc3cc(OC)c(OC)cc31)O2	.	.	.	.	.	-5.5%[22.9 µM]
COc1ccc(CC(=O)OCC(=O)c2c(N)n(C)c(=O)n(C)c2=O)cc1OC	-3.0	27.1%	-14.9%	-4.1	44.8%[2.33 µM]	48.5%
Cc1cccc(NC(=O)CSc2nc(-c3ccco3)nc3cc(=O)[nH]n23)c1	.	27.1%	-20.5%	.	13.8%[12.7 µM]	79.4µM*
CC1(C(=O)Nc2cccc3c2CCCC3)CCN1C(=O)CCC1CCCC1 (stereo unspecified)	-0.3	.	.	1.5	.	.
CCOc1cccc2sc(N(CCN(C)C)C(=O)c3ccc4ccccc4c3)nc12	-9.0	-16.3%	?	-29.8	50.1µM*	?
CCn1c(SCC(=O)c2ccc(C)cc2)nnc1-c1ccoc1C	-1.4	33.5%	-15.1%	-0.4	50.1µM*	9.7%
CCc1ccc(CNC(=O)C2CCN(S(=O)(=O)N3CC(C)CC(C)C3)CC2)cc1 (stereo unspecified)	0.2	25.9%	-9.6%	0.1	1.9%	50.1µM*
CCCCCC(=O)NC(NC(=S)NC1CCS(=O)(=O)C1)C(Cl)(Cl)Cl (stereo unspecified)	0.8	17.0%	-5.5%	-6.8	25.1µM*	19.3%
CCOC(=O)c1c(C)[nH]c(N=Nc2ccc(C)cc2)c1C	?	?	39.8µM*	?	?	44.7µM*
COc1c(C)cc(S(=O)(=O)NCc2ccccn2)c(C)c1C	0.2	30.8%	25.1µM*	7.7	-13.9%[0.501 µM]	3.9%
S=c1[nH]cnc2scc(-c3ccc(Cl)cc3)c12	-0.4	?	-28.8%	1.4	44.7µM*	-1.4%
CCN(CC)c1ccc(NC(=O)CCc2nc3cccnc3n2Cc2cccs2)c(C)c1	.	-15.0%	20µM*	.	8.91µM*	?
COc1cc(/C=C2\SC(=S)N(NS(=O)(=O)c3ccc(C)cc3)C2=O)ccc1O	-20.5	?	-1.5%[11.4 µM]	-25.9	25.1µM*	?
CCC(CC)C(=O)Nc1nnc(S(=O)(=O)N(C)c2cc(C)cc(C)c2)s1	.	27.2%	-14.8%	.	-36.5%[59 µM]	?
CC(OC(=O)c1cc(=O)c2ccccc2o1)C(=O)Nc1ccc(N(C)C)cc1 (stereo unspecified)	-1.2	15.7%	?	-2.3	3.16µM*	-1.9%
CC(C)c1ccc(S(=O)(=O)/N=C2/C=CC(=O)c3ccccc32)cc1	.	.	.	.	11.2µM*	7.94µM*
COc1ccc(S(=O)(=O)N/N=C\c2ccccc2F)cc1	-5.0	41.3%	-2.7%	-22.9	39.8µM*	-2.3%
Cc1cc(C)c(C(=O)c2cccs2)c(C)c1	9.4	107.0%	33.1%	23.9	.	.

Screens: PubChem, National Center for Advancing Translational Sciences (NCATS)
